# From the supplement of paper PMC13380429
# Where a name gives a salt, the structure may show the parent alone. A number with no mark means an inactive call.
# Tested on: Vero E6 infected with SARS-CoV-2
# Test: inhibition of SARS-CoV-2 cytopathic effect; higher = more antiviral protection, active = above 15
# Details: 48 h
Compound,inhibition of SARS-CoV-2 cytopathic effect (1 nM),inhibition of SARS-CoV-2 cytopathic effect (8.33 nM),inhibition of SARS-CoV-2 cytopathic effect (100 nM),inhibition of SARS-CoV-2 cytopathic effect (833.33 nM),inhibition of SARS-CoV-2 cytopathic effect (10000 nM)
COc1cc(N)c(Cl)cc1C(=O)CCC1CCN(CCNS(C)(=O)=O)CC1,-0.46%,-0.03%,0.79%,0.95%,-0.74%
CNCCc1ccc(O)c(O)c1 [deoxyepinephrine],-0.96%,2.29%,2.18%,-0.04%,-0.83%
O=C(O)COc1nn(Cc2ccccc2)c2ccccc12 [bendazac],-1.4%,2.21%,0.57%,-1.97%,-2.52%
Cc1ccc(NC(=O)CCCCCC(=O)Nc2ccccc2N)cc1,2.4%,1.59%,0.54%,1.31%,3.57%
Cc1cccc(-c2nn3c(c2-c2ccnc4ccc(C(N)=O)cc24)CCC3)n1,0.85%,-0.43%,-0.97%,-0.85%,-1.59%
CC1(N2CCC(n3c([C@@H]4CCCNC4)nc4ccccc43)CC2)CCCCCCC1,0.07%,0.4%,-0.65%,-3.36%,83.5% (active)
CCC(CC)COC(=O)[C@H](C)N[P@](=O)(OC[C@H]1O[C@@](C#N)(c2ccc3c(N)ncnn23)[C@H](O)[C@@H]1O)Oc1ccccc1 [Remdesivir],-0.54%,1.32%,1.51%,0.56%,9.79%
CCOC(=O)CCC(=O)O[C@H]1[C@H](O[C@@H]2[C@@H](C)[C@H](O[C@H]3C[C@@](C)(OC)[C@@H](O)[C@H](C)O3)[C@@H](C)C(=O)O[C@H](CC)[C@@](C)(O)[C@H](O)[C@@H](C)C(=O)[C@H](C)C[C@@]2(C)O)O[C@H](C)C[C@@H]1N(C)C [erythromycin-ethylsuccinate],0.01%,0.11%,0.57%,0.29%,-0.24%
COc1ccc(-c2ccc3c(N4CCOCC4)nc(N4C[C@@H](C)O[C@@H](C)C4)nc3n2)cc1CO,1.75%,0.2%,2.09%,0.86%,-2.33%
CC(C)c1cc2c(cc1S(=O)(=O)O)[C@@]1(C)CCC[C@@](C)(C(=O)O)[C@@H]1CC2 [ecabet],-2.02%,0%,-1.76%,0.14%,-0.11%
CN[C@@H]1[C@H](O[C@H]2[C@H](O[C@H]3[C@H](O)[C@@H](O)[C@H](N=C(N)N)[C@@H](O)[C@@H]3N=C(N)N)O[C@@H](C)[C@]2(O)C=O)O[C@@H](CO)[C@H](O)[C@H]1O [STREPTOMYCIN SULFATE [5mM; 10% aq DMSO + 5mM ethanolamine]],-0.46%,-1.64%,-0.12%,1.53%,0.2%
N=C(N)NCCSSCCNC(=N)N [guanidinoethyldisulfide-bicarbonate],-2.83%,-2.77%,-1.91%,-2.43%,-5.27%
O=C[C@H](O)[C@@H](O)[C@H](O)CO [xylose],2.36%,1.7%,-0.84%,-1.64%,-4.41%
CC(C)=CCC[C@](C)(O)[C@H]1CC[C@]2(C)[C@@H]1[C@H](O)C[C@@H]1[C@@]3(C)CC[C@H](O)C(C)(C)[C@@H]3[C@@H](O)C[C@]12C [hemomex-s],-1.07%,0.12%,5.17%,-0.7%,0.84%
CCOc1ccccc1C(=O)O [2-ethoxybenzoic-acid],2.67%,3.72%,4.26%,0.66%,-0.66%
CC(C)[C@H](NS(=O)(=O)c1ccc(-c2ccc(Br)cc2)cc1)C(=O)O,0.82%,0.67%,-0.06%,0.69%,1.89%
CS(=O)(=O)c1ccc(C2=C(c3ccccc3)C(=O)OC2)cc1 [rofecoxib],1.64%,-0.86%,-0.87%,0.62%,1.14%
CCOc1ccc2nc(SCCN3CCOCC3)[nH]c2c1 [afobazole],0.28%,0.47%,-1.23%,-0.04%,1.56%
CC(C)=CCC[C@]1(C)C=Cc2c(O)c3c(c(CC=C(C)C)c2O1)O[C@]12C(=C[C@@H]4C[C@H]1C(C)(C)O[C@@]2(C/C=C(/C)C(=O)O)C4=O)C3=O [gambogic-acid],2.13%,-0.37%,0.38%,4.87%,-14.3%
COC(=O)N1CCN(Cc2cccc(NC(=O)Nc3ccc(C)nc3)c2F)CC1 [omecamtiv-mecarbil],-0.03%,0.93%,-0.98%,0.86%,3.03%

Compound,inhibition of SARS-CoV-2 cytopathic effect (1 nM),inhibition of SARS-CoV-2 cytopathic effect (8.33 nM),inhibition of SARS-CoV-2 cytopathic effect (100 nM),inhibition of SARS-CoV-2 cytopathic effect (833.33 nM),inhibition of SARS-CoV-2 cytopathic effect (10000 nM)
CCCCOc1ccc(C(=O)CCN2CCCCC2)cc1 [dyclonine],2.76%,3.66%,3.14%,3.62%,-0.75%
Cc1cc(C)nc(NS(=O)(=O)c2ccc(N)cc2)n1 [sulfamethazine],-2.32%,0.49%,0.37%,0.92%,-1.06%
O=C(O)CNC(=O)c1nc(Cl)c2ccccc2c1O,0.76%,0.65%,4.78%,2.19%,-0.7%
O=C(Nc1ccccc1)[C@]12C[C@H]1/C(=N\O)c1ccccc1O2,1.02%,3.35%,-0.61%,-0.42%,1.97%
COc1ccccc1Oc1c(NS(=O)(=O)c2ccc(C(C)(C)C)cc2)nc(-c2ncccn2)nc1OCCO [bosentan],-0.62%,1.39%,1.79%,-3.3%,-1.84%
N#Cc1ccc2[nH]cc(CCCCN3CCN(c4ccc5oc(C(N)=O)cc5c4)CC3)c2c1 [vilazodone],0.76%,1.07%,0.51%,1.56%,-3.06%
COC(=O)CCC(=O)CN [methyl-aminolevulinate],2.97%,2.46%,1.49%,3.55%,5.12%
O=C(CCCN1CCC(O)(c2ccc(Cl)cc2)CC1)c1ccc(F)cc1 [haloperidol],0.65%,1.48%,-0.07%,0.5%,-1.23%
Cc1cc(C)cc(C(=O)N(C)[C@H](Cc2ccc(-c3ccccc3)cc2)C(=O)N[C@@H](Cc2c[nH]c3ccccc23)C(=O)O)c1,0.46%,3.13%,5.42%,0.47%,1.98%
Cc1ccc(S(=O)(=O)n2c(N)nc3ccccc32)cc1,-0.51%,-0.92%,-2.91%,-2.7%,-0.17%
CC(C)C(=O)Nc1ccc([N+](=O)[O-])c(C(F)(F)F)c1 [flutamide],-1.61%,-1.6%,-3.44%,-2.92%,-5.12%
CC[C@H]1OC(=O)[C@H](C)C(=O)[C@H](C)[C@@H](O[C@@H]2O[C@H](C)C[C@H](N(C)C)[C@H]2O)[C@](C)(OC)C[C@@H](C)C(=O)[C@H](C)[C@H]2N(CCCCn3cnc(-c4cccnc4)c3)C(=O)O[C@]12C [telithromycin],-2.13%,-0.46%,-1.7%,0.65%,-0.07%
COc1ccc(C(=O)Nc2sc3c(c2C(N)=O)CCCC3)cc1OC,-0.36%,-0.47%,-3.78%,-0.85%,0.05%
COc1ccccc1N1CCN(CCCCNC(=O)c2ccc(-c3ccc(C(C)=O)cc3)cc2)CC1,-1.49%,-3.1%,-4.98%,-6.69%,-6.57%
CCCCCCCCCCCCCCCCCCCCCCCCCCCCO [1-octacosanol],1.47%,3.47%,4.36%,-0.37%,1.08%
CC(=O)c1ccc2c(c1)N(CCCN(C)C)c1ccccc1S2 [acepromazine],-0.95%,1.58%,-2.17%,-3.24%,-1.2%
CC(=O)NNC(=O)N1Cc2ccccc2Oc2ccc(Cl)cc21,-0.04%,1.22%,-0.93%,-0.99%,-2.14%
CC(C)(C)c1cc(/C=C(\C#N)C(N)=S)cc(C(C)(C)C)c1O [tyrphostin-AG-879],-1.49%,-0.31%,-1.98%,5.42%,8.93%
NC1CCN(c2nc3c(cc2F)c(=O)c(C(=O)O)cn3-c2ccc(F)cc2F)C1 (stereo not given) [tosufloxacin],-2.93%,0.34%,-3.49%,-3.32%,-0.08%
